FBA Mtb inh – inhibitors of M. tuberculosis fructose-bisphosphate aldolase | purified M. tuberculosis FBA, fluorescence read-out | inhibition, % at 1 µM | hit rate 2.3% among 360,000 | P9WQA3;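 note: 0% = vehicle and 100% = reference inhibitor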
Target sequence (P9WQA3 whole entry, looked up): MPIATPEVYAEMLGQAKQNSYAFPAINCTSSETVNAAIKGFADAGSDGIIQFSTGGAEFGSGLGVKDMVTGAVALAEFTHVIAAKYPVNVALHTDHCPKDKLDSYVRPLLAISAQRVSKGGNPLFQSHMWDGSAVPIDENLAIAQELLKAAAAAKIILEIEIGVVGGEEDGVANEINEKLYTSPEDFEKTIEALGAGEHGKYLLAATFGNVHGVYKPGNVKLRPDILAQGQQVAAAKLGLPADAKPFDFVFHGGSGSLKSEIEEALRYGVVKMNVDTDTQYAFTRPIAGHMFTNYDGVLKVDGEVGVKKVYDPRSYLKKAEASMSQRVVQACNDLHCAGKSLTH
Rv3671c protease – inhibitors of M. tuberculosis serine protease Rv3671c. P9WHR9. inhibition, % at 5.96 µM. hit rate 0.048% among 320,000. AID 2606; in the data active = inhibition above about 38%;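 note: extracellular domain of Rv3671c used as enzyme; 0% = enzyme with DMSO and 100% = no enzyme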
UGM FP inh – inhibitors of M. tuberculosis UDP-galactopyranose mutase | inhibition, % at 10 µM | hit rate 0.06% among 320,000 | purified UGM, fluorescence polarization probe displacement | P9WIQ1; in the data active = inhibition above about 10%, passing the limit was not always enough
GDH-TPI counter-1 – inhibits GDH-TPI coupling enzymes, artifact for Mtb FBA screen; GDH-TPI coupled enzyme counterscreen, NADH absorbance; inhibition, % at 4.8 µM; hit rate 1.2% among 360,000; in the data active = inhibition above about 30%;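 note: 0% = DMSO wells and 100% = wells lacking the enzyme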
Mtb FBA inh conf – confirmation of M. tuberculosis fructose-bisphosphate aldolase inhibitors; shares compounds with FBA Mtb inh; purified M. tuberculosis FBA, fluorescence read-out; inhibition, % at 1 µM; hit rate 78% among 5,600; AID 651616;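 note: 0% = vehicle wells and 100% = reference inhibitor wells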
GDH-TPI counter-2 – inhibits GDH-TPI coupling enzymes, flagging Mtb FBA hits; shares compounds with FBA Mtb inh; GDH-TPI coupled enzyme counterscreen, fluorescence; inhibition, % at 1 µM; hit rate 81% among 5,600; AID 652141; in the data active = inhibition above about 10%
GDH-TPI dose – GDH-TPI dose response counter-screen for Mtb FBA; shares compounds with FBA Mtb inh; GDH-TPI coupled enzyme assay, fluorescence, artifact counterscreen; IC50, µM; hit rate 79% among 170; AID 652145; call rule not given here
* hit, by the source's call; / = no result shown; + = active, no number. This is a sample that favours compounds with a hit; in the whole collection about 3.5% have one here. Cut-off read from the data, not from the text of the source, unless noted: active = inhibition above about 27%; inactive = the rest.

SMILES | FBA Mtb inh | Rv3671c protease | UGM FP inh | GDH-TPI counter-1 | Mtb FBA inh conf | GDH-TPI counter-2 | others
Clc1ccc(SCc2cn3ccccc3n2)cc1 | 61* | -2 | -2 | 0 | + | +
Cc1nc2sc3c(O)cc(=O)[nH]c3c2c(C)c1C | 33* | 4 | -1 | 8 | 73* | 69*
COc1ccc(-n2nnnc2CNC(=O)c2c(-c3ccccc3Cl)noc2C)cc1 | -2 | / | / | -3 | / | /
CC1(Cc2cc(Cl)ccc2C(F)(F)F)C(=O)Nc2ccc(-c3ccc(F)c(Cl)c3)cc21 (configuration not stated) | -5 | / | / | 8 | / | /
Cc1ccc(F)cc1C(=O)N1CCCCC1c1cc(C(=O)Nc2ccccc2)no1 (configuration not stated) | 5 | / | / | 3 | / | /
COCC(C)NS(=O)(=O)c1ccc(C(=O)NCCCn2ccc3ccccc32)cc1 (configuration not stated) | -3 | 0 | 1 | -6 | / | /
N#Cc1c(N)n(-c2ccc(O)cc2)c2nc3ccccc3nc12 | 0 | 4 | 0 | 2 | / | /
COc1ccccc1-c1nnc(Nc2nc3c(OC)cccc3s2)o1 | 33* | 3 | 0 | 43* | 40* | 41*
Cc1c(OCC(=O)NC(Cc2ccc(Cl)cc2)C(=O)O)ccc2c3c(c(=O)oc12)CCC3 (configuration not stated) | 6 | -6 | 1 | 7 | / | /
COc1ccc(-c2ccc(-c3nnc(Cc4ccc(OC)c(OC)c4)o3)cc2)cc1 | 39* | -1 | 3 | 15 | -4 | -2
COc1ccc(C(=O)Nc2nc3ccccc3c(=O)[nH]2)cc1 | 1 | -3 | -4 | 15 | / | /
CNc1cccc(-c2ccc(N3CCN(C)CC3)nc2)n1 | 54* | / | / | 11 | 17 | 0 | GDH-TPI dose=3.5*
Nc1[nH]ncc1-c1ccc(F)cc1 | 108* | 5 | -3 | 11 | 10 | -6
CC1(C(=O)NS(=O)(=O)c2ccc(Cl)cc2)CCN1C(=O)CCc1ccccc1 (configuration not stated) | -2 | / | / | 7 | / | /
CCCn1c(=O)[nH]c(=O)c2c1nc(-c1cccs1)n2CCOC | 90* | 4 | 2 | 15 | + | 167*
COc1ccc2nc(/C=N/NC(=O)[C@@H]3CCCN3C(=O)OC(C)(C)C)ccc2c1 | 99* | 3 | -2 | 9 | 54* | 46*
Cc1ccc(Oc2ncc(CN3CCOCC3)s2)cc1 | 38* | 3 | 1 | -5 | 50* | 44*
CCCCNC(=O)c1cn(CC)c2cc(N3CCN(C)CC3)c(F)cc2c1=O | 22 | -6 | -4 | 9 | / | /
CSCCC1NC(=O)N(CC(=O)Nc2ccc3c(c2)OCCO3)C1=O (configuration not stated) | 2 | 6 | 0 | 11 | / | /
Cc1c(CCC(=O)O)c(=O)oc2cc(OCc3ccccc3Br)ccc12 | 61* | -3 | 2 | 9 | 99* | 69*
O=C(NCc1ccncc1)C1Cc2c(-c3ccc4c(c3)OCO4)ccnc2O1 (configuration not stated) | 45* | / | / | -4 | 59* | 44*
O=C(OCC(=O)N1CCN(S(=O)(=O)c2ccc(Cl)cc2)CC1)c1cc(Br)ccc1O | -3 | 0 | -3 | 5 | / | /
CC(=O)Nc1ccc(-c2ccnc3c2CC(C)(C(=O)Nc2ccc(Cl)c(C(F)(F)F)c2)O3)cc1 (configuration not stated) | 3 | / | / | 13 | / | /
COc1ccccc1Oc1coc2cc(O)ccc2c1=O | 31* | 5 | 2 | 24 | + | +
COc1ccc(-c2oc3ccccc3c2C(=O)Oc2ccccc2)cc1 | 91* | -12 | 0 | 2 | 29* | 27*
SMILES | FBA Mtb inh | Rv3671c protease | UGM FP inh | GDH-TPI counter-1 | Mtb FBA inh conf | GDH-TPI counter-2 | others
CCC1Cc2c(nc(N)c3c(N)nc(N4CCOCC4)c(C#N)c23)O1 (configuration not stated) | 37* | -3 | 0 | 20 | 147* | 122*
Cc1cc(NC(=O)c2cc(-c3cccs3)nc3ccccc23)no1 | 71* | -9 | 0 | 22 | -4 | -7
CCCC(C(=O)NC1CCCC1)N(C(=O)c1snc(C(N)=O)c1N)c1ccc(F)cc1 (configuration not stated) | 11 | / | / | 0 | / | /
Fc1cccc(Cc2c(-c3ccco3)nc3c4ccccc4ccn23)c1 | 27* | / | / | / | 68* | 46*
Cc1cc(=O)oc2cc(NC(=O)Cc3ccccc3)ccc12 | 80* | -11 | 2 | 2 | + | 185*
CCN(CC)CCN(Cc1cc2cc3c(cc2[nH]c1=O)OCCO3)C(=S)NCCOC | 23 | / | / | 25 | / | /
CCCCn1nc2cc(C(=O)NCc3ccc(OC)cc3)ccc2c1OCC | 40* | -7 | -2 | 8 | 94* | 85*
Nc1ccc[n+](Cc2ccccn2)c1 | 61* | -1 | 2 | 6 | 1 | -2
Cc1nnc(SCC(=O)NCCC2=CCCCC2)[nH]c1=O | 2 | 8 | -2 | -6 | / | /
Cc1nc2cc(-c3cccs3)[nH]n2c(=O)c1C | 46* | 4 | 0 | 2 | 11 | 2 | GDH-TPI dose=5.7*
N#CCSc1n[nH]c2nc3c(c(=O)n12)C1(CCCCC1)Cc1ccccc1-3 | 28* | 7 | -2 | 3 | -1 | -3
CC(NC(=O)c1ccc(OC2CCN(C(=O)c3cccnc3)CC2)cc1)C1CC1 (configuration not stated) | 2 | -8 | -1 | -4 | / | /
Cc1c2n(c3ccccc13)CCC2=O | 28* | -4 | 1 | 6 | 77* | 68*
O=C(CN1C(=O)/C(=C2/SC(=S)N(CCS(=O)(=O)O)C2=O)c2ccccc21)Nc1cccc(Br)c1 | -2 | 4 | 0 | 9 | / | /
O=S(=O)(Nc1nc2ccccc2nc1NCc1ccco1)c1ccc(Cl)cc1 | 2 | -6 | 1 | 10 | / | /
CCC(=O)Nc1cc2nn(-c3ccc(OC)cc3)nc2cc1C | 66* | -5 | -1 | 3 | 39* | 28*
CCc1ccc(NC(=O)NCC2CCN(c3ccc(OC)cc3)C2)cc1 (configuration not stated) | 1 | 0 | -1 | 9 | / | /
Cc1cccn2c(=O)c3cc(C(=O)N4CCCCC4)sc3nc12 | 64* | -3 | -1 | 31* | 122* | 83*
NS(=O)(=O)c1ccc(NC(=O)COC(=O)Cn2cnc3ccccc3c2=O)cc1 | 2 | -3 | 3 | 7 | / | /
CNC(=O)Oc1ccc(-c2cn3cc(C)ccc3n2)cc1 | 47* | 5 | 0 | 13 | 38* | 34*
COc1cccc(OC)c1CN1CCCC(C(=O)c2ccccc2SC)C1 (configuration not stated) | 0 | 6 | 2 | -4 | / | /
COc1ccc2oc(C(=O)OC(C)C(=O)NC3(C#N)CCCCC3)c(C)c2c1 (configuration not stated) | 28* | 8 | -1 | -7 | 39* | 29*
Cc1ccc(NC(=O)Cn2cnc3c(NCc4ccccc4)ncnc32)cc1C | -2 | / | / | -10 | / | /
O=C(O)c1ccccc1-c1cc2ccccc2[nH]1 | 3 | 4 | -2 | -3 | / | /
COc1ccc(-c2nc(C(=O)NCCCN3CCOCC3)cc3c2[nH]c2ccccc23)cc1OC | 50* | -5 | -1 | 15 | 61* | 46*

High-throughput results deposited in PubChem BioAssay by several laboratories.
